The source of these data is PubChem BioAssay (NCI).

Some test systems named below: T-47D breast; BT-549 breast; MDA-MB-435 melanoma; SW-620 colon; MCF7 breast; HCT-116 colon; HCC-2998 colon; KM12 colon.
What all share (assay): NCI-60 one-dose screen, 48 h (100 = growth as untreated, 0 = no growth, -100 = all killed)
Holding throughout (details): 10 µM unless noted

Compounds without any hit were thinned out: in the full panel of roughly 83,000, 20% have a hit.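 Each cell line was grown in a 96-well plate and treated with one concentration of compound for 48 hours. Values below 10 were considered active.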 Values without a mark were called inactive. Calls of active or inactive are those of the source.

With `CN(CCNCc1ccccn1)CCNCc1ccccn1`, the growth was 0.513% (active) in the experiment on T-47D breast; -2.61% (active) with BT-549 breast; -30.7% (active) in the experiment on MDA-MB-435 melanoma; 4.13% (active) in the experiment with SW-620 colon; 6.52% (active) in the experiment on MCF7 breast; -25.2% (active) in the experiment on HCT-116 colon. The growth in the experiment on HCC-2998 colon is -46.8% (active); in the experiment on KM12 colon, -0.112% (active).
Take `COc1ccc(-c2nnc(NC(=O)CN3CCN(c4cc5c(cc4F)c(=O)c(C(=O)O)cn5C4CC4)CC3)s2)cc1OC`: the growth in the experiment on T-47D breast was 101%; with BT-549 breast, 105%; with MDA-MB-435 melanoma, 103%; in the experiment with SW-620 colon it was 105%; in the experiment with MCF7 breast, 106%; in the experiment on HCT-116 colon it was 103%. Further, the growth with HCC-2998 colon is 99.6%; in the experiment with KM12 colon it was 98.2%.
Take `C=CCn1c(SCC(=O)Nc2ccc(/C(C)=N\O)cc2)nnc1-c1cc(-c2ccc(OC)cc2)nc2ccccc12`: the growth is -4.63% (active) in the experiment with T-47D breast; 35.6% in the experiment with BT-549 breast; 46.1% in the experiment with MDA-MB-435 melanoma; 39.4% in the experiment on SW-620 colon; 45.8% in the experiment with HCC-2998 colon; 29% with KM12 colon.
Take `O=C(Nc1ccc(-n2ccc3c(NC(=O)c4ccccc4)ncnc32)cc1)Nc1cccc(Cl)c1Cl`: the growth was 42.8% in the experiment with T-47D breast; 49.2% in the experiment with BT-549 breast; -4.29% (active) in the experiment with MDA-MB-435 melanoma; 11.5% in the experiment on SW-620 colon; 2.07% (active) in the experiment with MCF7 breast; -25.4% (active) in the experiment on HCT-116 colon. Also, the growth in the experiment with HCC-2998 colon is 64.6%; in the experiment with KM12 colon, 20.7%.
For the compound `Cc1c(C(C)(C)C)cc(C(C)(C)C)c2c1CN(C)CO2`, the growth in the experiment on T-47D breast was 104%; with BT-549 breast, 110%; with MDA-MB-435 melanoma, 113%; with SW-620 colon, 117%; in the experiment on MCF7 breast, 99.8%; with HCT-116 colon, 104%. Further, the growth with HCC-2998 colon is 101%; in the experiment with KM12 colon, 113%.
Take `N#Cc1c2c(c(N)[nH]c1=O)C(=O)NC2(O)c1ccccc1` (configuration not stated): the growth was 103% in the experiment with T-47D breast; 105% with BT-549 breast; 109% with MDA-MB-435 melanoma; 111% in the experiment on SW-620 colon; 99.6% with MCF7 breast; 104% in the experiment on HCT-116 colon. Further, the growth with HCC-2998 colon was 101%; with KM12 colon, 102%.
As for `Nc1ccc(S(=O)(=O)Nc2cc(I)cc(I)c2)cc1`, the growth in the experiment with T-47D breast was 105%; with BT-549 breast, 118%; in the experiment on MDA-MB-435 melanoma, 106%; in the experiment with SW-620 colon, 119%; in the experiment on MCF7 breast it was 120%; in the experiment with HCT-116 colon, 99.5%. The growth is 105% with HCC-2998 colon and 111% in the experiment on KM12 colon.
Turning to `COc1ccc(OC)c(NCC(=O)n2nc(/C=C\c3ccc(O)c(OC)c3)cc2/C=C\c2ccc(O)c(OC)c2)c1`, the growth with T-47D breast is 15.5%; in the experiment with BT-549 breast, 17.1%; in the experiment with MDA-MB-435 melanoma it was 5.88% (active); in the experiment with SW-620 colon, 9.13% (active); in the experiment on HCC-2998 colon, 18%; in the experiment with KM12 colon, 11.1%.
In the case of `COC(=O)Nc1nc2ccc(Sc3ccccc3)cc2[nH]1`, the growth with T-47D breast is 60.8%; with BT-549 breast, 49.5%; in the experiment on MDA-MB-435 melanoma, -45.2% (active); in the experiment on SW-620 colon, 18.6%; in the experiment with MCF7 breast, 21.4%; in the experiment on HCT-116 colon, 15%. For the same compound, the growth in the experiment on HCC-2998 colon was 0.2% (active); with KM12 colon, 3.07% (active).
Consider `Cc1c(F)cccc1NC(=O)c1sc2nc3c(cc2c1N)CCCCC3`, for which the growth in the experiment with T-47D breast was 63.6%; with BT-549 breast, 73.6%; with MDA-MB-435 melanoma it was 9.59% (active); in the experiment on SW-620 colon it was 25%; in the experiment with MCF7 breast, 14.8%; in the experiment with HCT-116 colon, 49.8%. Besides, the growth was 75.8% in the experiment on HCC-2998 colon and 34.8% with KM12 colon.
In the case of `O=C1C(Cl)=C(Nc2ccccc2)C(=O)C(Cl)=C1Nc1ccccc1`, the growth was 98.4% in the experiment with T-47D breast; 112% in the experiment on BT-549 breast; 104% in the experiment on MDA-MB-435 melanoma; 107% in the experiment with SW-620 colon; 105% with MCF7 breast; 112% with HCT-116 colon. Also, the growth in the experiment on HCC-2998 colon and in the experiment on KM12 colon was 116% in each case.
As to `CC(=O)CC/C=C(\C)[C@H](O)[C@H](C)C(=O)O[C@H]1C[C@H](C)C=C2C=C[C@@]3(C)O[C@@H](O)CC(=O)[C@]3(C)[C@H]21`, the growth is -26.6% (active) with T-47D breast; -57% (active) in the experiment with BT-549 breast; -88.3% (active) in the experiment on MDA-MB-435 melanoma; 1.02% (active) in the experiment with SW-620 colon; -4.71% (active) in the experiment on MCF7 breast; -20.3% (active) with HCT-116 colon. For the same compound, the results for the growth in the experiment with HCC-2998 colon and with KM12 colon were -81.9% (active) and -10% (active), respectively.
Take `COc1cccc(C2CC(c3cc(OC)c(OC)c(OC)c3)=NN2)c1` (configuration not stated): the growth with T-47D breast was 78.7%; in the experiment on BT-549 breast it was 93.6%; with MDA-MB-435 melanoma it was 11.9%; with SW-620 colon, 51.7%; with MCF7 breast it was 51.5%; in the experiment on HCT-116 colon it was 66.5%. Further, the growth was 83.2% in the experiment with HCC-2998 colon and 54.7% in the experiment on KM12 colon.
For the compound `COc1ccc(/C=C/C(=O)/C=C(/C=C/c2ccc(OC)c(OC)c2OC)OB(F)F)c(OC)c1OC`, the growth in the experiment on T-47D breast was 50.4%; in the experiment with BT-549 breast it was 31.4%; in the experiment with MDA-MB-435 melanoma, 0.716% (active); in the experiment with SW-620 colon, 8% (active); with HCC-2998 colon, 59.2%; in the experiment on KM12 colon it was 22.8%.
For `COc1cc(C(=O)C[n+]2ccccc2)ccc1OC(C)=O`, the growth in the experiment with T-47D breast was 103%; in the experiment on BT-549 breast it was 94.5%; with MDA-MB-435 melanoma, 99.8%; in the experiment with SW-620 colon, 96.9%; in the experiment with MCF7 breast it was 95.6%; in the experiment on HCT-116 colon, 87.6%. Besides, the growth with HCC-2998 colon is 105%; in the experiment on KM12 colon it was 102%.
With `CCCc1nn2c(CCC(=O)c3nc4ccc([N+](=O)[O-])cc4[nH]3)nnc2s1`, the growth in the experiment on T-47D breast is 102%; in the experiment on BT-549 breast it was 111%; in the experiment with MDA-MB-435 melanoma, 103%; in the experiment with SW-620 colon, 97.6%; in the experiment on HCC-2998 colon it was 100%; in the experiment with KM12 colon, 104%.
In the case of `O=C(NCCNc1nccc(-c2c(-c3cccc(O)c3)nc3sccn23)n1)Nc1cccc(C(F)(F)F)c1`, the growth with T-47D breast was 63.8%; in the experiment on BT-549 breast, 41.1%; with MDA-MB-435 melanoma, -3.01% (active); in the experiment with MCF7 breast it was 55.6%; in the experiment on HCT-116 colon it was 56.8%; in the experiment on HCC-2998 colon it was 23%. Besides, in the experiment on KM12 colon, the growth is 14%.
